We go through 4 sequences from article PMC11006913.

What all share (test): PBM; 200 nM protein, PBS
Common to all, as to details: dsDNA, one strand shown

For test [1], the target named is T1, VENTX (Homo sapiens, UniProt O95231 78-163, R121Q).
T1 sequence: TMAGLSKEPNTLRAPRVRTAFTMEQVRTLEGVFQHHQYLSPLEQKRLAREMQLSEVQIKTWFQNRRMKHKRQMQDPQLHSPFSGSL

For test [2], the target named is HOXA4 (Homo sapiens, UniProt Q00056 201-287, W262R).
In test [3] the target is HOXA7 (Homo sapiens, UniProt P31268 116-202).
Test [4] has as its target ALX4 (Homo sapiens, UniProt Q9H161 200-286).
Test [5] deals with PRRX1 (Homo sapiens, UniProt P54821 80-166, F113S).
Test [6] deals with HOXB6 (Homo sapiens, UniProt P17509 132-218, K202E).
Test [7] has as its target ALX4 (Homo sapiens, UniProt Q9H161 200-286, Q225E).
Test [8] addresses HOXA2 (Homo sapiens, UniProt O43364 129-215, R185T).
The target in test [9] is MSX2 (Homo sapiens, UniProt P35548 130-214, R199I).
The target of test [10] is HOXA2 (Homo sapiens, UniProt O43364 129-215, R185K).
The target in test [11] is HOXA4 (Homo sapiens, UniProt Q00056 201-287).
The target in test [12] is MSX2 (Homo sapiens, UniProt P35548 130-214).
Test [13] concerns the target MSX2 (Homo sapiens, UniProt P35548 130-214, F161Y).
Test [14] deals with VAX1 (Homo sapiens, UniProt Q5SQQ9 86-172, T142I).
For test [15], the target named is HOXA7 (Homo sapiens, UniProt P31268 116-202, W177C).
For test [16], the target named is ALX1 (Homo sapiens, UniProt Q15699 118-204).
The target of test [17] is HOXA4 (Homo sapiens, UniProt Q00056 201-287, W262F).
Test [18] addresses PRRX1 (Homo sapiens, UniProt P54821 80-166).
Test [19] addresses VAX1 (Homo sapiens, UniProt Q5SQQ9 86-172, K157R).
Test [20] addresses HOXB6 (Homo sapiens, UniProt P17509 132-218).

Sequence of HOXA7 (Homo sapiens, UniProt P31268 116-202, W177C) (P31268 116-202 W177C): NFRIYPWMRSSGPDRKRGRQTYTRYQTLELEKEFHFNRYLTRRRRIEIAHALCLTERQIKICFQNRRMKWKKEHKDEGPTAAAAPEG
Sequence of HOXA4 (Homo sapiens, UniProt Q00056 201-287, W262R) (Q00056 201-287 W262R): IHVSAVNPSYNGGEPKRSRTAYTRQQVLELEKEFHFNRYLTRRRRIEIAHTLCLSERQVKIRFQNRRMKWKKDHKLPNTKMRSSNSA
Sequence of HOXA4 (Homo sapiens, UniProt Q00056 201-287, W262F) (Q00056 201-287 W262F): as the sequence (Q00056 201-287 W262R) above, with R62F counted along it
Sequence of ALX4 (Homo sapiens, UniProt Q9H161 200-286, Q225E) (Q9H161 200-286 Q225E): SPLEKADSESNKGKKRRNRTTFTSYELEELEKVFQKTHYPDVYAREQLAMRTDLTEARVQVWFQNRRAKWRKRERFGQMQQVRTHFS
Sequence of ALX4 (Homo sapiens, UniProt Q9H161 200-286) (Q9H161 200-286): as the sequence (Q9H161 200-286 Q225E) above, with E26Q counted along it
Sequence of HOXA4 (Homo sapiens, UniProt Q00056 201-287) (Q00056 201-287): as the sequence (Q00056 201-287 W262R) above, with R62W counted along it
Sequence of MSX2 (Homo sapiens, UniProt P35548 130-214) (P35548 130-214): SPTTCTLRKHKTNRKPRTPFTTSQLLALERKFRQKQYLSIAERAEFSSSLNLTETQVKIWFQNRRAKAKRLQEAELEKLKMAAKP
Sequence of ALX1 (Q15699 118-204): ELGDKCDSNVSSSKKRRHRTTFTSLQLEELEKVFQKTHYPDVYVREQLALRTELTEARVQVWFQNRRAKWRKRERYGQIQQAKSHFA
Sequence of HOXA2 (Homo sapiens, UniProt O43364 129-215, R185K) (O43364 129-215 R185K): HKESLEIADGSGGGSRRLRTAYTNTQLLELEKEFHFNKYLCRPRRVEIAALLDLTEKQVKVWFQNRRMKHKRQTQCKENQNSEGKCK
Sequence of PRRX1 (Homo sapiens, UniProt P54821 80-166, F113S) (P54821 80-166 F113S): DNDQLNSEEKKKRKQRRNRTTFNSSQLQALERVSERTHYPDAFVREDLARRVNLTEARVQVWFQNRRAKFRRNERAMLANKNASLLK
Sequence of HOXB6 (Homo sapiens, UniProt P17509 132-218) (P17509 132-218): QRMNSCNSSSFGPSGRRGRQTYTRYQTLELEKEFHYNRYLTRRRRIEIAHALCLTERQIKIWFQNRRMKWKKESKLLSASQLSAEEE
Sequence of HOXA2 (Homo sapiens, UniProt O43364 129-215, R185T) (O43364 129-215 R185T): as the sequence (O43364 129-215 R185K) above, with K57T counted along it
Sequence of VAX1 (Homo sapiens, UniProt Q5SQQ9 86-172, T142I) (Q5SQQ9 86-172 T142I): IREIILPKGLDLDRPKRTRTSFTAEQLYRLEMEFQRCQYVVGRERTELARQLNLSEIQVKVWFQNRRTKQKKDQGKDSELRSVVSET
Sequence of MSX2 (Homo sapiens, UniProt P35548 130-214, F161Y) (P35548 130-214 F161Y): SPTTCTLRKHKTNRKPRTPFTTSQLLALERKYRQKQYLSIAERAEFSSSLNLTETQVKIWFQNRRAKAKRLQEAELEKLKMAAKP
Sequence of HOXA7 (Homo sapiens, UniProt P31268 116-202) (P31268 116-202): as the sequence (P31268 116-202 W177C) above, with C62W counted along it
Sequence of MSX2 (Homo sapiens, UniProt P35548 130-214, R199I) (P35548 130-214 R199I): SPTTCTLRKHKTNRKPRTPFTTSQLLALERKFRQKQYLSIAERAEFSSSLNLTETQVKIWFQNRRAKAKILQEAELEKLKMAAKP
Sequence of PRRX1 (Homo sapiens, UniProt P54821 80-166) (P54821 80-166): as the sequence (P54821 80-166 F113S) above, with S34F counted along it
Sequence of VAX1 (Homo sapiens, UniProt Q5SQQ9 86-172, K157R) (Q5SQQ9 86-172 K157R): as the sequence (Q5SQQ9 86-172 T142I) above, with I57T, K72R counted along it
Sequence of HOXB6 (Homo sapiens, UniProt P17509 132-218, K202E) (P17509 132-218 K202E): as the sequence (P17509 132-218) above, with K71E counted along it

With CTAATTAC, the binding signal in test [1] is 12.7 upbm affinity estimate (log intensity, higher = more binding, comparable within an allelic series); in test [2], 10.8 upbm affinity estimate (log intensity, higher = more binding, comparable within an allelic series); in [3] it was 11.9 upbm affinity estimate (log intensity, higher = more binding, comparable within an allelic series); in test [4], 14.4 upbm affinity estimate (log intensity, higher = more binding, comparable within an allelic series); in test [5], 11.5 upbm affinity estimate (log intensity, higher = more binding, comparable within an allelic series); in test [6] it was 10 upbm affinity estimate (log intensity, higher = more binding, comparable within an allelic series). Besides, the binding signal was 13.8 upbm affinity estimate (log intensity, higher = more binding, comparable within an allelic series) in test [7]; 14.2 upbm affinity estimate (log intensity, higher = more binding, comparable within an allelic series) in test [8]; 13.2 upbm affinity estimate (log intensity, higher = more binding, comparable within an allelic series) in test [9]; 14 upbm affinity estimate (log intensity, higher = more binding, comparable within an allelic series) in test [10]; 14.2 upbm affinity estimate (log intensity, higher = more binding, comparable within an allelic series) in test [11]; 14.1 upbm affinity estimate (log intensity, higher = more binding, comparable within an allelic series) in test [12]. Moreover, the binding signal is 13.8 upbm affinity estimate (log intensity, higher = more binding, comparable within an allelic series) in [13]; 14 upbm affinity estimate (log intensity, higher = more binding, comparable within an allelic series) in [14]; 8.84 upbm affinity estimate (log intensity, higher = more binding, comparable within an allelic series) in test [15]; 12.9 upbm affinity estimate (log intensity, higher = more binding, comparable within an allelic series) in test [16]; 12.5 upbm affinity estimate (log intensity, higher = more binding, comparable within an allelic series) in [17]; 13.6 upbm affinity estimate (log intensity, higher = more binding, comparable within an allelic series) in test [18]. The binding signal in [19] is 14.1 upbm affinity estimate (log intensity, higher = more binding, comparable within an allelic series); in [20], 12.3 upbm affinity estimate (log intensity, higher = more binding, comparable within an allelic series).

Turning to CTAATTAG, the binding signal is 13 upbm affinity estimate (log intensity, higher = more binding, comparable within an allelic series) in [1]; 10.8 upbm affinity estimate (log intensity, higher = more binding, comparable within an allelic series) in [2]; 11.9 upbm affinity estimate (log intensity, higher = more binding, comparable within an allelic series) in test [3]; 14.7 upbm affinity estimate (log intensity, higher = more binding, comparable within an allelic series) in test [4]; 12 upbm affinity estimate (log intensity, higher = more binding, comparable within an allelic series) in test [5]; 10.2 upbm affinity estimate (log intensity, higher = more binding, comparable within an allelic series) in test [6]. The binding signal in [7] is 14.6 upbm affinity estimate (log intensity, higher = more binding, comparable within an allelic series); in test [8], 14.2 upbm affinity estimate (log intensity, higher = more binding, comparable within an allelic series); in test [9], 13.6 upbm affinity estimate (log intensity, higher = more binding, comparable within an allelic series); in [10], 14.3 upbm affinity estimate (log intensity, higher = more binding, comparable within an allelic series); in test [11] it was 14.2 upbm affinity estimate (log intensity, higher = more binding, comparable within an allelic series); in test [12], 14.2 upbm affinity estimate (log intensity, higher = more binding, comparable within an allelic series). Besides, the binding signal in test [13] was 13.9 upbm affinity estimate (log intensity, higher = more binding, comparable within an allelic series); in test [14], 14.1 upbm affinity estimate (log intensity, higher = more binding, comparable within an allelic series); in test [15] it was 8.87 upbm affinity estimate (log intensity, higher = more binding, comparable within an allelic series); in test [16] it was 13.2 upbm affinity estimate (log intensity, higher = more binding, comparable within an allelic series); in test [17], 12.6 upbm affinity estimate (log intensity, higher = more binding, comparable within an allelic series); in [18], 13.7 upbm affinity estimate (log intensity, higher = more binding, comparable within an allelic series). The binding signal was 14.3 upbm affinity estimate (log intensity, higher = more binding, comparable within an allelic series) in test [19] and 12.2 upbm affinity estimate (log intensity, higher = more binding, comparable within an allelic series) in test [20].

Turning to ACAATTAA, the binding signal was 11.7 upbm affinity estimate (log intensity, higher = more binding, comparable within an allelic series) in test [1]; 10.5 upbm affinity estimate (log intensity, higher = more binding, comparable within an allelic series) in [2]; 11.6 upbm affinity estimate (log intensity, higher = more binding, comparable within an allelic series) in test [3]; 13.7 upbm affinity estimate (log intensity, higher = more binding, comparable within an allelic series) in test [4]; 11.2 upbm affinity estimate (log intensity, higher = more binding, comparable within an allelic series) in test [5]; 10.1 upbm affinity estimate (log intensity, higher = more binding, comparable within an allelic series) in test [6]. In addition, the binding signal was 12.9 upbm affinity estimate (log intensity, higher = more binding, comparable within an allelic series) in test [7]; 12.6 upbm affinity estimate (log intensity, higher = more binding, comparable within an allelic series) in [8]; 12.8 upbm affinity estimate (log intensity, higher = more binding, comparable within an allelic series) in test [9]; 13.1 upbm affinity estimate (log intensity, higher = more binding, comparable within an allelic series) in [10]; 13.8 upbm affinity estimate (log intensity, higher = more binding, comparable within an allelic series) in [11]; 13.7 upbm affinity estimate (log intensity, higher = more binding, comparable within an allelic series) in test [12]. Moreover, the binding signal in test [13] was 13.4 upbm affinity estimate (log intensity, higher = more binding, comparable within an allelic series); in [14], 12.5 upbm affinity estimate (log intensity, higher = more binding, comparable within an allelic series); in [15], 8.88 upbm affinity estimate (log intensity, higher = more binding, comparable within an allelic series); in [16], 12 upbm affinity estimate (log intensity, higher = more binding, comparable within an allelic series); in [17] it was 11.5 upbm affinity estimate (log intensity, higher = more binding, comparable within an allelic series); in test [18], 13.3 upbm affinity estimate (log intensity, higher = more binding, comparable within an allelic series). The binding signal in test [19] is 12.3 upbm affinity estimate (log intensity, higher = more binding, comparable within an allelic series); in [20], 11.9 upbm affinity estimate (log intensity, higher = more binding, comparable within an allelic series).

ACCAATTA: the binding signal in [1] was 12.2 upbm affinity estimate (log intensity, higher = more binding, comparable within an allelic series); in test [3], 11.2 upbm affinity estimate (log intensity, higher = more binding, comparable within an allelic series); in [4], 14.2 upbm affinity estimate (log intensity, higher = more binding, comparable within an allelic series); in test [5], 11.5 upbm affinity estimate (log intensity, higher = more binding, comparable within an allelic series); in [6], 9.84 upbm affinity estimate (log intensity, higher = more binding, comparable within an allelic series); in [7], 13.8 upbm affinity estimate (log intensity, higher = more binding, comparable within an allelic series). For the same sequence, the binding signal in test [8] is 12.8 upbm affinity estimate (log intensity, higher = more binding, comparable within an allelic series); in test [9], 13.4 upbm affinity estimate (log intensity, higher = more binding, comparable within an allelic series); in [10] it was 13.2 upbm affinity estimate (log intensity, higher = more binding, comparable within an allelic series); in test [12], 14.2 upbm affinity estimate (log intensity, higher = more binding, comparable within an allelic series); in test [13], 13.8 upbm affinity estimate (log intensity, higher = more binding, comparable within an allelic series); in test [14] it was 12.4 upbm affinity estimate (log intensity, higher = more binding, comparable within an allelic series). In addition, the binding signal in test [15] is 8.84 upbm affinity estimate (log intensity, higher = more binding, comparable within an allelic series); in [16], 12.7 upbm affinity estimate (log intensity, higher = more binding, comparable within an allelic series); in test [18], 13.6 upbm affinity estimate (log intensity, higher = more binding, comparable within an allelic series); in test [19] it was 12.7 upbm affinity estimate (log intensity, higher = more binding, comparable within an allelic series); in [20], 11.7 upbm affinity estimate (log intensity, higher = more binding, comparable within an allelic series).
